Test in all cases: NCI-60 one-dose screen, 48 h (100 = growth as untreated, 0 = no growth, -100 = all killed)
Holding throughout (conditions): 10 µM unless noted

The subject of test [1] is SK-MEL-2 melanoma.
For test [2], the system named is EKVX NSCLC.
For test [3], the system named is SN12C renal.
Test [4] relates to UO-31 renal.
In test [5] the test system is TK-10 renal.
Test [6] relates to ACHN renal.
Test [7] deals with CAKI-1 renal.
For test [8], the system named is A498 renal.
Test [9] has as its system CCRF-CEM leukemia.
Test [10] relates to MOLT-4 leukemia.

Compounds without any hit were thinned out: in the full panel of roughly 83,000, 20% have a hit.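 Percent growth is the endpoint: 0 to 100 indicates growth inhibition (40 means 60% inhibition), 0 means no net growth, and negative values indicate cell death.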 Unmarked numbers belong to inactive results. Active and inactive are the calls of the source. How the source made its calls: active means growth percent below 10; inactive means the rest.

As for `O=C(/C=C/c1cccc2ccccc12)Nc1ncc(Cc2ccccc2)s1`, the growth is 43.4% in test [1]; 20.3% in [2]; 32.1% in test [3]; 32.2% in test [4]; 31.7% in test [5]; 20.8% in [6]. For the same compound, the growth was 22.5% in test [7], -10.8% (active) in [8], 10.4% in test [9] and 18% in [10].
Consider `COc1ccc2c(c1)c1nc3cc(C)c(C)cc3nc1n2CCN(C)C`, for which the growth was 26.4% in test [1]; 13.2% in test [2]; 17% in test [3]; -24.1% (active) in [4]; 39.3% in [5]; -11.4% (active) in [6]. Further, the growth in test [7] is 4.98% (active); in test [8] it was 45%; in [9], 6.67% (active); in test [10], 0.921% (active).
For `COc1cccc(-c2nn(-c3ccccc3)cc2-c2ccnc(NCCCNS(=O)(=O)c3ccccc3)c2)c1`, the growth was 29.7% in [1]; 46.5% in test [2]; 38.7% in [3]; 13.8% in test [4]; 46.9% in test [5]; 28.1% in [6]. The growth is 48.4% in test [7], 42.3% in [8], 14.4% in test [9] and 8.92% (active) in [10].
As to `COC(=O)[C@]12CC[C@@H](C)[C@H](C)[C@@H]1C1=CC[C@@H]3[C@@]4(C)C=C(O)C(=O)C(C)=C4CC[C@@]3(C)[C@]1(C)CC2`, the growth is 27% in test [1]; 1.05% (active) in test [2]; 18.9% in [3]; 34.3% in test [4]; 14.6% in test [5]; 22.4% in test [6]. The growth in test [7] is 33.4%; in [8], 81.5%; in test [9], -26.2% (active); in [10], -15.9% (active).
`Cc1csc(Nc2nc(-c3cccc(Br)c3)nc(C(Cl)(Cl)Cl)n2)n1`: the growth in test [1] was 104%; in test [2], 22.8%; in test [3], 78.5%; in [4], 49.4%; in test [5], 49.9%; in test [6], 0.817% (active). Further, the growth was 21.6% in test [7], 31.5% in [8], 91.4% in test [9] and 80.7% in [10].
Consider `CC1(C)c2ccccc2C(=O)C1(Br)Cc1ccccc1` (stereo not given), for which the growth is 103% in [1]; 94.5% in [2]; 95.4% in test [3]; 56.6% in [4]; 105% in [5]; 87.7% in test [6]. The growth in test [7] was 50.5%; in [8] it was 89.7%; in test [9], 26.4%; in [10] it was 16.4%.
Take `O=C1c2cc3c(cc2-c2c1c1ccc(F)cc1c(=O)n2CCCN1CCOCC1)OCO3`: the growth is 82.1% in test [1]; 82.4% in [2]; 33.2% in test [3]; 35.9% in [4]; 106% in test [5]; 4.58% (active) in [6]. The growth is 17.2% in test [7], 59% in [8], 19.6% in test [9] and 3.65% (active) in [10].
For `C=C(C)[C@@H]1CC[C@]2(C)[C@H](CC=C3[C@@H]4CC(C)(C)CC[C@]4(C(=O)OC)CC[C@]32C)[C@@]1(C)CC/C(N)=N/O`, the growth in test [1] is 46.6%; in test [2], 25.2%; in [3], 36.4%; in test [4], 40.3%; in [5] it was 67.9%; in test [6] it was 43.8%. Moreover, the growth was 37% in [7], 77.7% in test [8], 37.3% in test [9] and 6.47% (active) in [10].
Consider `Cc1ccccc1-c1nc(C(Cl)Cl)nc2cc(-c3ccccc3)nn12`, for which the growth in test [1] is 101%; in test [2], 57.8%; in test [3] it was 81.4%; in [4] it was 57.2%; in test [5], 65.1%; in test [6] it was 41.1%. Also, the growth was 44.8% in test [7], 85.4% in [8], 102% in test [9] and 83.9% in [10].
Consider `C=C1C(=O)O[C@H]2[C@H]1CC/C(Cn1cc(-c3ccc(F)cc3)nn1)=C\CC[C@@]1(C)O[C@@H]21`, for which the growth was 14.9% in test [1]; 68.4% in test [2]; -13.6% (active) in test [3]; -80.8% (active) in [4]; -92.9% (active) in [5]; -19.7% (active) in [6]. The growth in test [7] was -12.9% (active); in [8], 27.4%; in [9], -36.6% (active); in test [10], -25.4% (active).
On to `O=C1c2cccc3cccc(c23)C(=O)N1CC#Cc1ccc2c3c(cccc13)C(=O)N(CCN1CCNCC1)C2=O`, for which the growth in test [1] is 113%; in test [2], 104%; in test [3], 97.2%; in test [4] it was 97.7%; in test [5], 141%; in test [6], 74.4%. Besides, the growth in [7] is 82.4%; in test [8], 112%; in test [9], 7.71% (active); in test [10] it was 6.74% (active).
With `N=C(N)c1ccc(-c2ccc(-c3cc(F)cc(F)c3)o2)nc1`, the growth in test [1] was 106%; in test [2], 90.4%; in test [3] it was 86.9%; in test [4] it was 69.8%; in [5] it was 124%; in test [6], 90%. The growth in test [7] is 78.5%; in test [8], 90.3%; in test [9] it was -35.6% (active); in test [10], 73.8%.
In the case of `Cn1cccc1/C=C1/SC(=S)N(CCc2ccc(O)cc2)C1=O`, the growth in test [1] is 64.7%; in test [2], 61%; in test [3], 60%; in test [4] it was 53.7%; in test [5], 110%; in test [6] it was 59.9%. For the same compound, the growth in test [7] is 44.7%; in test [8], 81.8%; in test [9], 21.9%; in test [10] it was 31%.

The values are drawn from PubChem BioAssay (NCI).
